Common to all, as to assay: NCI-60 one-dose screen, 48 h (100 = growth as untreated, 0 = no growth, -100 = all killed)
One assay has as its system MCF7 breast.
The subject of a further assay is HCC-2998 colon.
The next assay concerns T-47D breast. Particulars: 10 µM unless noted.
Another assay has as its system BT-549 breast. Particulars: 10 µM unless noted.
A further assay relates to MDA-MB-435 melanoma. Particulars: 10 µM unless noted.
Another assay concerns SW-620 colon. Particulars: 10 µM unless noted.
A further assay concerns HCT-116 colon. Particulars: 10 µM unless noted.
The next assay relates to KM12 colon. The conditions noted are these: 10 µM unless noted.

“And” between values parts separate entries of the source, which are not always exact repeats. Identical values can stand only once. Compounds without any hit were thinned out: in the full panel of roughly 83,000, 20% have a hit.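 Growth was measured after 48 h exposure to one concentration of compound in 96-well plates. Values under 10 count as active.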 The source made the active and inactive calls.

With `COc1cc(NS(C)(=O)=O)ccc1Nc1c2ccccc2nc2ccccc12`, the growth in the assay on MCF7 breast (2.5 µM) was 32.5% (inactive); with MCF7 breast (250 µM), -69.8% (active) and -100% (active).
`N[C@H](C(=O)O)[C@@H]1CC(Cl)=NO1`: in the assay with MCF7 breast (20 µM), the growth was 12.3% (inactive).
For `CN(C)C(=O)c1ccc(SC(=S)NCc2ccccc2)cc1`, the growth in the assay with HCC-2998 colon (10 µM) is 104% (inactive); with HCC-2998 colon (100 µM), -78.3% (active).
For `CCCCCCCCCCCCCCNCc1ccccc1`, the growth in the assay with T-47D breast was 72.9% (inactive); with BT-549 breast, 96.6% (inactive); with MDA-MB-435 melanoma, 72.2% (inactive); in the assay on SW-620 colon, 42.5% (inactive); in the assay on MCF7 breast (10 µM) it was 51.2% (inactive); in the assay on HCT-116 colon it was 86.8% (inactive). For the same molecule, the growth was 16.1% (inactive) with HCC-2998 colon (10 µM unless noted) and 62.5% (inactive) in the assay with KM12 colon.
`O=C(/C=C\c1cc(Br)ccc1O)/C=C/c1cc(Br)ccc1O`: the growth was 6.69% (active) with T-47D breast; -12.3% (active) in the assay with BT-549 breast; -47.9% (active) with MDA-MB-435 melanoma; -43.4% (active) with SW-620 colon; 6.18% (active) with MCF7 breast (10 µM); -97.8% (active) with HCT-116 colon. Moreover, the growth with HCC-2998 colon (10 µM unless noted) was -74.4% (active); in the assay on KM12 colon, -71.5% (active).
On to `O=Nc1ccccc1N=O`, for which the growth in the assay on T-47D breast is 94.3% (inactive); in the assay on BT-549 breast, 92.7% (inactive); with MDA-MB-435 melanoma, 87.3% (inactive); in the assay with SW-620 colon, 77.5% (inactive); with MCF7 breast (10 µM), 65.1% (inactive); in the assay on HCT-116 colon it was 92.8% (inactive). Also, the growth is 93.9% (inactive) in the assay with HCC-2998 colon (10 µM unless noted) and 91.3% (inactive) in the assay with KM12 colon.
Turning to `CC1SC(=S)N(c2ccc(Cl)cc2)C1=O` (configuration not stated), the growth is 73.9% (inactive) and 62.8% (inactive) in the assay with T-47D breast; 106% (inactive) and 86.2% (inactive) in the assay on BT-549 breast; 106% (inactive) and 99.8% (inactive) with MDA-MB-435 melanoma; 109% (inactive) and 113% (inactive) with SW-620 colon; 96.9% (inactive) and 79.9% (inactive) in the assay on MCF7 breast (10 µM); 100% (inactive) and 93.4% (inactive) in the assay on HCT-116 colon. For the same molecule, the growth was 90.7% (inactive) in the assay with HCC-2998 colon (10 µM unless noted); 94.6% (inactive) and 108% (inactive) in the assay with KM12 colon.
With `COC(=O)Nc1nc2ccc(C(=O)c3ccccc3)cc2[nH]1`, the growth in the assay with T-47D breast was 36.8% (inactive) and 82.6% (inactive) and 77.2% (inactive); with BT-549 breast, 63.9% (inactive) and 63% (inactive) and 51.4% (inactive); with MDA-MB-435 melanoma it was -59.5% (active) and -46.6% (active) and -73% (active); in the assay on SW-620 colon, 24.2% (inactive) and 25% (inactive) and 19.4% (inactive); with MCF7 breast (10 µM), 21.4% (inactive) and 18.4% (inactive) and 8.91% (active); in the assay with HCT-116 colon it was 19.9% (inactive) and 9.73% (active) and 13.3% (inactive). The growth in the assay on HCC-2998 colon (10 µM unless noted) was 57.3% (inactive) and 2.48% (active) and 23.8% (inactive); with KM12 colon, 11.2% (inactive) and -7.2% (active) and 3.76% (active).
Take `COc1cc(/C=C/C(C)=O)ccc1O`: the growth in the assay on T-47D breast was 97.2% (inactive) and 106% (inactive); in the assay with BT-549 breast, 104% (inactive); in the assay with MDA-MB-435 melanoma it was 101% (inactive) and 106% (inactive); with SW-620 colon, 104% (inactive) and 110% (inactive); in the assay on MCF7 breast (10 µM), 96.8% (inactive) and 98.8% (inactive); in the assay on HCT-116 colon, 104% (inactive) and 103% (inactive). The growth is 102% (inactive) and 104% (inactive) in the assay on HCC-2998 colon (10 µM unless noted); 90% (inactive) and 92.7% (inactive) in the assay on KM12 colon.
Consider `CCCCCCC(C)c1ccccc1O` (configuration not stated) (tested in a mixture with another compound), for which the growth was 94.8% (inactive) with T-47D breast; 108% (inactive) with BT-549 breast; 98.7% (inactive) in the assay on MDA-MB-435 melanoma; 103% (inactive) in the assay with SW-620 colon; 116% (inactive) with MCF7 breast (10 µM); 111% (inactive) in the assay on HCT-116 colon. The growth in the assay on HCC-2998 colon (10 µM unless noted) is 103% (inactive); with KM12 colon it was 107% (inactive).
On to `O=C1N[C@H]2[C@H](CS[C@H]2CCCCC(=O)N(CCP(c2ccccc2)c2ccccc2)CCP(c2ccccc2)c2ccccc2)N1`, for which the growth in the assay on T-47D breast was 74.8% (inactive); with BT-549 breast, 96.9% (inactive); in the assay with MDA-MB-435 melanoma, 96.1% (inactive); in the assay on SW-620 colon, 88.7% (inactive); in the assay with MCF7 breast (10 µM) it was 20.9% (inactive); in the assay with HCT-116 colon, 35.5% (inactive). In addition, the growth was 88.9% (inactive) in the assay with HCC-2998 colon (10 µM unless noted) and 59.9% (inactive) in the assay on KM12 colon.
As for `CN(C)c1ccc(/C=N/N=C(\C#N)[S][Sn]([Cl])([c]2ccccc2)[c]2ccccc2)cc1`, the growth in the assay on T-47D breast is -65.8% (active); in the assay with BT-549 breast, 57.5% (inactive); with MDA-MB-435 melanoma it was 15.6% (inactive); in the assay with SW-620 colon, -52.2% (active); in the assay on MCF7 breast (10 µM), -81.9% (active); with HCT-116 colon, -59.4% (active). Besides, the values for the growth in the assay on HCC-2998 colon (10 µM unless noted) and in the assay with KM12 colon were 63.5% (inactive) and 63.3% (inactive), respectively.
With `CN(C)c1ccc(N=Nc2cccc3ccccc23)cc1`, the growth was 22.2% (inactive) with T-47D breast; 76.8% (inactive) in the assay with BT-549 breast; 98.8% (inactive) in the assay on MDA-MB-435 melanoma; 98.6% (inactive) in the assay on SW-620 colon; 14.2% (inactive) in the assay with MCF7 breast (10 µM); 75.2% (inactive) with HCT-116 colon. The growth with HCC-2998 colon (10 µM unless noted) was 69.2% (inactive); in the assay with KM12 colon, 94.2% (inactive).
Turning to `Oc1c(Cl)c2ccccc2c2ccccc12`, the growth is 122% (inactive) with T-47D breast; 95.8% (inactive) in the assay with BT-549 breast; -72% (active) in the assay with MDA-MB-435 melanoma; 111% (inactive) with SW-620 colon; 98.8% (inactive) in the assay with MCF7 breast (10 µM); 101% (inactive) with HCT-116 colon. Moreover, the growth was 117% (inactive) with HCC-2998 colon (10 µM unless noted) and 107% (inactive) with KM12 colon.
`C1=C(c2ccccc2)C(c2ccc(OCCN3CCCCC3)cc2)Oc2ccccc21` (configuration not stated): the growth in the assay with T-47D breast is 26.1% (inactive); with BT-549 breast, 72.9% (inactive); in the assay with MDA-MB-435 melanoma it was 18.7% (inactive); in the assay on SW-620 colon it was 16.2% (inactive); in the assay with MCF7 breast (10 µM), 6.42% (active); in the assay on HCT-116 colon, 46.6% (inactive). Moreover, the growth in the assay on HCC-2998 colon (10 µM unless noted) is 34.1% (inactive); with KM12 colon it was 46.4% (inactive).
As to `S=C(NCCNC(=S)[S][Sn]([c]1ccccc1)([c]1ccccc1)[c]1ccccc1)[S][Sn]([c]1ccccc1)([c]1ccccc1)[c]1ccccc1`, the growth with T-47D breast was -75.7% (active); with BT-549 breast it was -78.8% (active); in the assay with MDA-MB-435 melanoma, -88% (active); with SW-620 colon it was -97.5% (active); with MCF7 breast (10 µM), -99.8% (active); in the assay on HCT-116 colon, -82.8% (active). The growth with HCC-2998 colon (10 µM unless noted) was -82.4% (active); with KM12 colon, -99.4% (active).
`Oc1ccc(/C=N/NC(=S)Nc2ccccc2)nc1`: the growth with T-47D breast is 12.6% (inactive); with BT-549 breast it was 44.8% (inactive); in the assay with MDA-MB-435 melanoma, 31.5% (inactive); with SW-620 colon it was 39.4% (inactive); in the assay with MCF7 breast (10 µM), 16.4% (inactive); with HCT-116 colon, 21% (inactive). The growth is 5.05% (active) with HCC-2998 colon (10 µM unless noted) and 11.3% (inactive) in the assay with KM12 colon.
